Rows were chosen to be rich in hits. Some 2.4% of all compounds tested hit in one or more screens of this group.
WRN inhibitor = blocks human WRN helicase; Q14191; WRN helicase unwinding, fluorescent forked duplex, kinetic; Potency, µM (titrated, usually from 114 µM), inactives show at the top dose activity change, negative = inhibition, usual class: inhibitors; actives 0.46% (n = 360,000); further: on the % scale 0 is the no-effect control and ±100 the full control effect; nearly all actives have a fitted effect of over 55% in size
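Primary qHTS, 1536-well format. 20 nM WRN + compound, 15 min RT; start with 100 nM forked fluorophore/quencher duplex, 2 mM ATP (final); kinetic read ex 525/em 598 nm.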
Pol iota inh = DNA polymerase iota (human) inhibition; Pol iota fluorescent replication assay, 10 min; Potency, µM (series often up to 115 µM), without a hit: at the highest dose activity, negative = inhibition, hits mostly inhibitors; actives 1% (n = 390,000)
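Pol iota at 10 nM preincubated 15 min with compounds at room temperature; reaction started with fluorescent substrate, 50 nM final. Fluorescence read kinetically at 0 and 10 min; buffer-only wells as negative control.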
Pol kappa inh = blocks human DNA polymerase kappa activity. actives 0.53% (n = 400,000). Potency, µM (series often up to 107 µM), for inactives: top-dose activity, negative = inhibition, usual class: inhibitors. purified Pol kappa, fluorescent DNA synthesis assay, 10 min. Q9UBT6; further: on the % scale 0 is the no-effect control and ±100 the full control effect
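Inhibition of 10 nM Pol kappa is measured by a fluorescent read-out at 0 and 10 min following addition of 50 nM substrate (final), with a 15-min room-temperature compound preincubation.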
Pol eta inh = DNA polymerase eta (human) inhibition; recombinant Pol eta, fluorescent DNA replication assay; Q9Y253; actives 1.2% (n = 390,000); Potency, µM (doses to about 114 µM), without a hit: at the highest dose activity change, negative = inhibition, actives largely listed as inhibitors; further: on the % scale 0 is the no-effect control and ±100 the full control effect
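Pol eta at 10 nM preincubated with compounds 15 min at room temperature; reaction started with fluorescent substrate (50 nM final) and read kinetically at 0 and 10 min.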
FEN1 inhibitor = human FEN1 inhibition | actives 0.35% (n = 390,000) | Potency, µM (highest dose often 114 µM), for the others: top-dose activity change, negative = inhibition, hits mostly inhibitors | Recombinant FEN1 flap cleavage, fluorescence, 15 min | AID 588795; further: on the % scale 0 is the no-effect control and ±100 the full control effect; nearly all actives have a fitted effect of over 65% in size
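Nuclease activity of 10 nM FEN1 was measured after 15 min of room-temperature exposure to titrated compounds, by adding 50 nM flap substrate and reading plates at 0 and 15 min.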
POLB inh = blocks human DNA polymerase beta activity | P06746 | Pol beta primer extension/strand displacement, fluorescence kinetic | Potency, µM (doses to about 114 µM), without a hit: at the highest dose activity change, negative = inhibition, hits mostly inhibitors | actives 1.3% (n = 340,000); further: on the % scale 0 is the no-effect control and ±100 the full control effect
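Curves were derived by four-parameter Hill fits of normalized qHTS data. The kinetic fluorescent primer-extension read was taken at 0 and 10 min after 50 nM substrate, following a 15 min room-temperature preincubation of 10 nM enzyme with compounds.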
The depositor's hits bear a star; i = inactive; ? = inconclusive; . = not tested or not shown; [ ] = remark or other dose. The call rests on the fitted dose curve; in most records, active means well fitted curve in the direction sought with a large enough effect; inconclusive means small, poorly fitted or top-dose-only effect, or another doubt; inactive means no such curve, though single readings can be large; an effect the other way counts as inactive or inconclusive. Potency means the concentration at half of the fitted maximal effect.

SMILES	WRN inhibitor	Pol iota inh	Pol kappa inh	Pol eta inh	FEN1 inhibitor	POLB inh
COCCCNC(=O)CN1C(=O)c2c(c3ccccc3n2C)C1c1ccc(OC)cc1 (configuration not stated)	.	6%	-6%	-11%	-5%	-20%
CCCC1=NN2C(=N)/C(=C\c3cc(C)n(Cc4ccccc4)c3C)C(=O)N=C2S1	-5%	20%	-23%	-13%	-4%	1%
O=[N+]([O-])c1ccc(Sc2cccc[n+]2[O-])c2nonc12	16µM*	3.5µM*	32µM*	4.5µM*	22µM*	20µM*
S=c1[nH]nc(-c2cc(-c3ccccc3)n[nH]2)n1/N=C/c1ccc(Cl)cc1	-17%[11.6 µM]	16µM*	-9%	?	14%	40µM*
Cc1ccc(-c2nnn3c2nc(NCCc2ccc(S(N)(=O)=O)cc2)c2ccccc23)cc1	-22%	85%	2%	-29%	-1%	5µM*
Cc1ccc(S(=O)(=O)Nc2c(O)ccc3ccccc23)cc1	40µM*	?	-11%	-6%	?	.
CN(C)/C=N/c1c(C#N)cnn1-c1ccc(F)c(Cl)c1	.	.	6%[60.1 µM]	.	.	.
CCCN1CNc2c(c(=O)[nH]c(=S)n2CCc2ccc(C)cc2C)C1	.	?	6%	.	-1%	.
O=c1cc(-c2ccc(O)cc2)oc2ccccc12	-17%	30%	0%	-2%	5%	28µM*
Cn1c(-c2nc(-c3ccccc3)cs2)nc2ccccc21	.	.	-8%[19.4 µM]	.	.	.
O=C1NC2CCCCC2C(=O)N1OS(=O)(=O)c1ccccc1 (configuration not stated)	50µM*	?	-6%	-10%	46%	.
COC(=O)C(N)Cc1ccc(O)c(O)c1 (configuration not stated)	-9%	?	89µM*	6%	-1%	-18%
O=C(CSc1ccc(-c2ccco2)nn1)NCc1ccc(F)cc1	-15%	-10%	-14%	-3%	10%	-30%
CCOc1ccc(C(=O)N(Cc2nc(-c3cccc(C)c3)no2)C(C)C)cc1	.	26%	-7%	-17%	3%	24%
COc1ccc(/C=C(\C#N)c2nc3ccccc3[nH]2)cc1O	?	?	-34%	79µM*	-2%	25µM*
O=C(C[N+]12CCCc3cccc(c31)CCC2)c1ccc2ccc3cccc4ccc1c2c34	.	59%	-11%	.	45µM*	.
Cc1ccc(C(=O)OC2=C(C(=O)c3ccccc3)N(C)S(=O)(=O)c3ccccc32)cc1	.	89µM*	-11%	-19%	15%	?
COc1ccc(NC(=O)CSc2nnc(-c3ccco3)c(-c3ccco3)n2)cc1OC	-27%	?	?	50µM*	-25%	-20%
COc1ccc2c(c1)c1c(c(=O)n(-c3ccccc3C)c(=O)n1CC(=O)Nc1c(C)cccc1C)n2C	.	-7%	-2%	0%	-2%	24%
O=C(CSc1ccc(-c2ccco2)nn1)c1ccc(F)cc1	45µM*	14µM*	32µM*	?	?	?
COc1cc2ccccc2cc1C(=O)OCC(=O)Nc1ccc(Br)cc1	.	.	89µM*	.	?	.
CCc1ccc(NC(=O)C(C)Sc2nc(-c3ccco3)c(C#N)c(=O)[nH]2)cc1 (configuration not stated)	?	?	-39%	18µM*	-20%	-17%
CN(C)CCn1nnnc1SCC1=C(C(=O)O)N2C(=O)[C@@H](NC(=O)Cc3csc(N)n3)[C@H]2SC1	-15%	14µM*	50µM*	?	?	.
Cc1c(C(=O)N2CCN(c3ccccc3)CC2)sc2nc3n(c(=O)c12)CCC3	-2%	19%	-3%	4%	-2%	?
CC1CC=CC2C1C(=O)N(Cc1ccccc1)C2c1ccoc1 (configuration not stated)	.	?	-19%	.	-20%	.
SMILES	WRN inhibitor	Pol iota inh	Pol kappa inh	Pol eta inh	FEN1 inhibitor	POLB inh
CCN1C(=O)/C(=C/C=C2\N(CC)c3cc(S(=O)(=O)N(C)C)ccc3N2c2ccccc2)SC1=S	?	?	?	i	-19%	3.5µM*
COc1ccccc1/C=C(/CC(=O)NCc1ccccc1)c1nc2ccccc2s1	-25%	-5%	-31%	?	-3%	20µM*
O=c1[nH]c2ccc(S(=O)(=O)N3CCN(c4ccccc4)CC3)cc2[nH]c1=O	?	40µM*	?	79µM*	56µM*	45µM*
CCOc1ccc(NS(=O)(=O)c2ccc(N)cc2)cc1	-3%	16%	0%	5%	-9%	-20%
COc1ccccc1-c1ccc2ncnc(N(C)C)c2c1	.	.	-1%[60.1 µM]	.	.	.
CCOC(=O)C1=C(C)N=c2s/c(=C\c3ccc(OCC(=O)O)cc3)c(=O)n2C1c1ccccc1 (configuration not stated)	?	52%	-14%	?	-23%	-22%
C=CC[N+]1([C@H]2C[C@H]3[C@@H]4CC[C@H]5C[C@H](O)[C@@H](N6CCOCC6)C[C@]5(C)[C@H]4CC[C@]3(C)[C@H]2OC(C)=O)CCCC1	.	.	-3%[19.4 µM]	.	.	.
CCN(CC)c1ccc(/C=C/c2ccc3ccc(OC)cc3[n+]2CC)cc1	56µM*	?	-2%	-22%	35µM*	-24%
O=C(CSc1ccc2nnc(-c3cccs3)n2n1)N1CCCC1	-17%	51%	0%	-14%	8%	45µM*
CCCCC(CC)CNC(=O)CCCn1c(=O)[nH]c2ccsc2c1=O (configuration not stated)	.	-17%	-9%	-11%	13%	40%
O=C(NCCSCc1ccco1)c1ccc(=O)[nH]c1	-6%[11.6 µM]	50µM*	-38%	-20%	0%	-7%
CCN(CC)CCN(C)c1ccc(/C=C/c2ccnc3ccccc23)cc1	.	-11%	-3%	.	-29%	.
Cc1cc(C(=O)CSc2nnc(-c3ccco3)o2)c(C)n1C	-4%[11.6 µM]	35µM*	?	-6%	-11%	.
CCOc1ccccc1N1CCN(S(=O)(=O)c2ccc3c4c(cccc24)C(=O)N3)CC1	?	14µM*	45µM*	79µM*	?	?
Cc1sc(NC(=O)C2c3ccccc3Oc3ccccc32)c(C(=O)OC(C)C)c1C	.	-2%	-20%	-19%	-15%	-1%
O=C(N/N=C/c1ccc(Cl)cc1)c1ccc2c(c1)OCO2	0%[11.6 µM]	79µM*	-6%	7%	2%	35µM*
CC(=O)N(C1=C(N)C(=O)c2ccccc2C1=O)C(C)C	14%	37%	-8%	3%	-2%	39%
c1ccc(CN2CCC(N3CCC(N4CCCCCC4)CC3)CC2)cc1	-18%	124%	-6%	-14%	-7%	36%
Cc1cc(NS(=O)(=O)c2ccc(NC(=O)C(F)(F)F)cc2)nc(C)n1	14%	24%	-6%	3%	14%	56µM*
CCc1ccc(NC(=O)Cn2c(=O)ccc3cc(S(=O)(=O)N4CCCC4)ccc32)cc1	.	18%	-2%[60.1 µM]	89µM*	-5%	7%
COc1cccc(/C=N/NC(=O)c2ccc(COc3ccc(Cl)cc3Cl)o2)c1	-3%	6%	-3%	-2%	1%	8%

Screens deposited in PubChem BioAssay by National Center for Advancing Translational Sciences (NCATS).
